About 83,000 compounds went through this panel and 20% of them were active in at least one assay; those are over-represented in the sample as a whole.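 Method: cells in 96-well plates; compound added at one concentration; 48 h incubation; percent growth measured; values under 10 scored active.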 The source made the active and inactive calls.

The experiment has as its system COLO 205 colon. The experiment in a line: NCI-60 one-dose screen, 48 h (100 = growth as untreated, 0 = no growth, -100 = all killed). Particulars: 10 µM unless noted. As to the method: Cells are grown in 96 well plates and exposed to the test compound for 48 hours. Compounds are tested at a single concentration, which is 10^-5 M for most compounds. The reported endpoint is percent growth (GI% or GIPRCNT), where numbers from 0 - 100% represent growth inhibition, and numbers from -100% - 0 represent cell death. For example, a value of 40 represents 60% growth inhibition. A value of 0 means no net growth occurred over the course of the experiment. A value of -40 indicates 40% of cells at the beginning of the experiment died by the end of the experiment. A value of -100 means all cells are dead at the end of the experiment.
NCI-60 Human Tumor Cell Lines Screen was performed using the standard one-dose NCI protocol, which is described in more detail at https://dtp.cancer.gov/discovery_development/nci-60/default.htm.
Compounds with GIPRCNT values below 10 were considered active. Activity score was based on GIPRCNT using the following formula: […]
Score is 0 for GIPRCNT values of 100 or above, 50 for GIPRCNT values of 0, and 100 for GIPRCNT values of -100.
Take `C/C(=N\NC(=O)CSc1nc2ccccc2c(=O)n1CCc1ccc(S(N)(=O)=O)cc1)c1ccc(Br)cc1`: the growth was 93.6% (inactive). The value for `O=C1/C=C/[C@@H](O)[C@@H]2C[C@@H](O)C[C@H]2/C=C/CCC[C@H]([C@@H](O)CO)O1` was 94.3% (inactive). As for `N=C(N)c1ccc(-c2ccc(-c3ccco3)o2)cc1F`, the growth is -93.4% (active). For `O=[N+]([O-])c1ccc(N=Nc2c(NNc3ccc([N+](=O)[O-])cn3)cc(S(=O)(=O)O)c3ccccc23)nc1`, the growth is 106% (inactive). As for `CS(=O)(=O)c1ccc(C(=O)Nc2ccc(Cl)c(-c3ccccn3)c2)c(Cl)c1`, the growth was 6.45% (active). On to `O=C1/C(=C/c2cc(F)cc(F)c2)Cc2cc(F)cc(F)c21`, for which the growth was 107% (inactive). Consider `NC(N)=N/N=C/c1ccc(Cl)cc1`, for which the growth was 77.6% (inactive). With `O=C1SCN(Cc2ccccc2)CN1Cc1ccccc1`, the growth is 116% (inactive). For `C=C1C(=O)O[C@H]2[C@H]1CC/C(COC(=O)NCc1cn(C)c3ccccc13)=C\CC[C@@]1(C)O[C@@H]21`, the growth is -75.3% (active). Take `CCOC(=O)C1=C(C)NC(=S)NC1c1ccccc1` (stereo not given): the growth is 120% (inactive). For `O=C(Nc1ccc([N+](=O)[O-])cc1)c1cc2ccccc2cc1O`, the growth was 67.8% (inactive).

Consider `CCOCCNc1ccc(S(=O)(=O)c2ccc(N)cc2)cc1N`, for which the growth was 110% (inactive). Take `COc1cc(/C=C/c2cc(/C=C/c3ccc(O)c(OC)c3)n(C(=O)Nc3ccc(F)c(Cl)c3)n2)ccc1O`: the growth is -59.4% (active).

For `COc1ccc(C(=O)C(CN(C)C)c2ccc(OC)cc2)cc1` (stereo not given), the growth is 57.4% (inactive). `CCCCCCCCCCCCCCCC1=NCCN1`: the growth is -70.8% (active).

For `CCCCCCCCCCCCCC1=NC(C)(C)CN1C(C)C`, the growth is -62.9% (active). On to `CCN(CC)c1ccc(/C=C2/NC(=O)NC2=O)cc1`, for which the growth is 3.89% (active). With `O=C(c1ccccc1)c1cccc(C(Br)Br)c1`, the growth was 96.6% (inactive). The value for `CCC(=O)OCc1ccc(OC)cc1` was 113% (inactive); that for `Nc1c(C(=O)Nc2ccccc2)sc2nc3c(cc12)C(=O)CCC3` was -18.4% (active); that for `CCCCCCCCCCCCNC(=O)N[C@H](C(=O)N[C@H]1/C=C/OCCNC(=O)/C=C/[C@H](C(C)C)NC1=O)C(C)C` was 103% (inactive). The value for `c1csc(-c2cnc3nonc3n2)c1` was 91.3% (inactive); that for `O=C1OCC2=C1C(c1ccccc1)c1cc3c(cc1N2CCO)OCO3` (stereo not given) was -8.27% (active).

`O/N=C/c1ccncc1`: the growth is 108% (inactive). For the compound `CCOC(=O)C1C(=O)C=C(c2ccccc2)CC1c1sc(N(C)Cc2ccccc2)nc1Cl` (stereo not given), the growth was 100% (inactive). As to `COc1ccc(/C=C/C(=O)CCC(=O)O)cc1OC`, the growth is 106% (inactive).

Consider `CCCCCCCCCCCCCCCCCC1=NCCN1CCO`, for which the growth is 84.8% (inactive). Consider `CCN(CC)CC(=O)Nc1c(C)ccc(N)c1C`, for which the growth is 97.6% (inactive).

In the case of `O=C(Nc1ccncc1)C(=O)c1cn(S(=O)(=O)c2cccc(Cl)c2F)c2ccccc12`, the growth was 106% (inactive). As for `COc1cc(OC)c2sc(-c3ccc(-n4cncc4-c4ccc(OC)c(N)c4)cc3)nc2c1`, the growth is 111% (inactive). For the compound `O=c1nc(-c2ccccc2)c2cc(-c3ccc(N4CCOCC4)cc3)ccc2[nH]1`, the growth was 82.5% (inactive).

For the compound `COc1ccccc1/C=N\Nc1ccc([N+](=O)[O-])cn1`, the growth is 102% (inactive). Turning to `COc1ccc(/C(C)=N/NC(=O)CSc2nc3ccccc3c(=O)n2CCc2ccc(S(N)(=O)=O)cc2)cc1`, the growth was 33.5% (inactive).

As for `COc1ccc([C@H]2c3[nH]c4ccccc4c3C[C@H]3C(=O)N(CCCCCCC(=O)NO)CC(=O)N23)cc1`, the growth was 22.9% (inactive).

As to `CCOC(=O)c1cc(C(=O)OCC)c(C)nc1C`, the growth was 109% (inactive). With `FC(F)(F)c1nn[nH]n1`, the growth is 122% (inactive). Take `Cc1cc([N+](=O)[O-])c(C)cc1N`: the growth is 121% (inactive).

As for `CC(C)(C)[Si](C)(C)OC1[C@@H](O[Si](C)(C)C(C)(C)C)[C@@H](CNC(=O)NC(=O)NC(=O)CCl)O[C@H]1n1cnc2c(NC(=O)Nc3ccccc3)ncnc21` (stereo not given in full), the growth is 57.1% (inactive).

For the compound `COc1cc(-c2nc(-c3ccc(-c4nc5ccc(F)cc5[nH]4)cc3)no2)cc(OC)c1OC`, the growth is 60.4% (inactive).

`CC(C)N(C(=S)SSC(=S)N(C(C)C)C(C)C)C(C)C`: the growth is 112% (inactive).

The values are drawn from PubChem BioAssay (NCI).
